Reference: PubChem BioAssay AID1259422 (The Scripps Research Institute Molecular Screening Center, 2018)
Values joined by “and” are separate entries in the source; they are usually repeats but may differ in a detail not shown here. Identical values can stand only once. Screen size: about 640,000 compounds; about 9,300 (1.5%) were called active. Cut-off read from the data, not from the text of the source: active = inhibition above about 32%; inactive = the rest. The sample as a whole holds a higher share of actives than the screen did.

Assay: TEAD-YAP interaction inhibition, primary screen, TEAD-YAP interaction inhibitor project, luminescence, HEK-TIYL cells (AID 1259422);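 note: 0% = median of test compound wells and 100% = reference inhibitor wells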
Details: TEAD-Gal4/YAP UAS-luciferase luminescence, at 9.12 µM, hits give high values

SMILES	inhibition
COc1ccc2c(c1)CC(C(=O)Nc1ccc(-c3cn[nH]c3)cc1O[C@H]1CCOC1)CO2 (some centres undefined)	22.3% (inactive)
COc1ccccc1-n1nc(C(=O)N2CCN(c3ccccc3)CC2)c2ccccc2c1=O	0.45% (inactive)
CCOc1ccc(Br)cc1CSC(=N)N	55.7% (active)
COc1ccc(NC(=O)CCCc2nc(-c3ccc(OC)c(OC)c3)no2)cc1	1.43% (inactive)
Cc1ccc(CNS(=O)(=O)c2ccc(F)c(C(=O)Nc3cccc(Cl)c3)c2)cc1	-4.88% (inactive)
O=C(Cc1ccsc1)N1CCC[C@@H]2CN(C/C=C/c3ccccc3)CC[C@H]21	-4.71% (inactive)
O=S(=O)(c1ccc(F)c(Cl)c1)N1CCC(Cn2cnc3ccccc32)CC1	7.12% (inactive)
COCCNC(=O)c1ccc2c(c1)N=C(C)c1cc(Br)ccc1S2	52.5% (active)
CC(=O)c1ccc(N2CCN(c3cccc[n+]3C)CC2)cc1	-8.59% (inactive)
Cc1ccc(S(=O)(=O)Nc2ccccc2C(=O)NN)cc1	12.8% (inactive)
Cc1ccc(OCC(=O)Nc2nc(-c3ccccc3)cs2)c(Br)c1	5.91% (inactive)
Cc1cc(Nc2ccc(N3CCOCC3)cc2)nc(NCc2ccc3c(c2)OCO3)n1	38.4% (active)
Cc1ccc(NC(=O)CN2CCN(c3ccc(Cl)cc3)CC2)cc1Br	-5.18% (inactive)
FC(F)(F)c1cnc(Nc2ccc(N3CCOCC3)cc2)cc1-n1ncc2ccccc21	-4.45% (inactive)
CCc1ccccc1NC(=O)NCCNc1cc(-n2nc(C)cc2C)nc(C)n1	-1.06% (inactive)
Cc1cc(C)cc(NC2=C(N3CCN(C)CC3)C(=O)c3ccccc3C2=O)c1	14.2% (inactive)
COc1ccc2cc(C#N)c(SC)nc2c1	33.8% (active)
O=C(NCC1CCCN(Cc2nc(-c3ccccc3)cs2)C1)c1cccs1 (centres undefined)	9.19% (inactive)
CCCCSc1nc2sc3c(c2c(=O)n1-c1ccc(OC)cc1)CCCC3	-1.35% (inactive)
COc1ccc(NC(=O)C2Cc3ccccc3CN2S(=O)(=O)c2ccc(C)cc2)cc1 (centres undefined)	12.4% (inactive)
OC[C@@H]1CCCN1c1ccnc2c(-c3ccc4c(c3)OCO4)cnn12	55.2% (active)
N/C(=N/OC(=O)c1ccccc1I)c1nonc1N	-2.53% (inactive)
C[C@H]1O[C@@H](O[C@H]2[C@@H](O)C[C@H](O[C@H]3[C@@H](O)C[C@H](O[C@H]4CC[C@]5(C)C6C[C@@H](O)[C@]7(C)[C@@H](C8=CC(=O)OC8)CC[C@]7(O)C6CC[C@@H]5C4)O[C@@H]3C)O[C@@H]2C)C[C@H](O)[C@@H]1O (some centres undefined)	99.7% (active) and 101% (active)

SMILES	inhibition
O=c1onc(-c2cccs2)n1Cc1ccccc1	4.82% (inactive)
COc1cc(Nc2cc(-c3nocc3-c3cnn(C)c3)ccn2)ccc1N1CCOCC1	15% (inactive)
Cc1ccc2cccc(SCC(=O)Nc3ccc(Br)cc3)c2n1	17.4% (inactive)
CCOC(=O)c1c(NC(=O)c2cc([N+](=O)[O-])ccc2Cl)sc(-c2ccccc2)c1C	8.37% (inactive)
Cc1cc(/C=C2/C(=N)N3C=CSC3=NC2=O)c(C)n1-c1ccccc1F	86.4% (active)
CCOC(=O)C1=C(C)N(c2ccc(C)cc2)C(=O)/C1=C\c1ccc(OC)cc1	-0.27% (inactive)
O=C(Nc1ccc(Cl)c(C(=O)O)c1)c1ncn[nH]1	1.11% (inactive)
Cc1nc2ccccn2c1CN1CCN(CC(O)COCc2ccc(Cl)cc2)CC1 (centres undefined)	22.8% (inactive)
CS(=O)(=O)c1ccc(NCc2ccco2)cc1	-0.14% (inactive)
O=C(c1cc(-c2ccc(Cl)cc2)nc2ccccc12)N1CCN(c2ccc([N+](=O)[O-])cc2)CC1	3.06% (inactive)
COc1ccc(NC(=O)Cc2coc3ccc(C)cc23)cc1	-3.85% (inactive)
CC(=O)Oc1cccc(C(=O)Nc2ccccc2Br)c1	14.5% (inactive)
CCOc1ccc(/C(O)=C2/C(=O)C(=O)N(CCN(CC)CC)C2c2ccc(F)cc2)cc1C (centres undefined)	-0.51% (inactive)
CCNc1nc(C)cc(Nc2ccc(N3CCOCC3)cc2)n1	1.76% (inactive)
O=[N+]([O-])c1ccc2c(c1)nc1ccccn12	-11.7% (inactive)
Cc1cc(C)c(OCCn2c(-c3ccc(Cl)cc3)nc3ccccc3c2=O)c(C)c1	-10.6% (inactive)
Cn1c(=O)n(Cc2ccc(F)cc2)c(=O)c2c1nc1oc(C(C)(C)C)cn12	-6.69% (inactive)
COc1ccc(-n2nc3c(c2NC(=O)c2cccc(OC)c2OC)CS(=O)C3)cc1 (centres undefined)	-1.38% (inactive)
CC(=O)Nc1ccc(Nc2cc(C)nc(-n3nc(C)cc3C)n2)cc1	36% (active)
COc1ccccc1-n1nnnc1SCC(=O)c1ccc(Br)s1	2.7% (inactive)
Cc1csc(NC(=O)/C=C/c2ccc(F)cc2)n1	-40.2% (inactive)
Cc1cccc2c(N)c3c(nc12)CCCC3	-0.9% (inactive)
O=C(NC1(c2ccc3c(c2)OCO3)CCCC1)c1cscn1	5.97% (inactive)

SMILES	inhibition
CC(C)C[C@@H]1NC(=O)[C@@H]2C[C@H](NC(=O)Nc3ccccc3)CN2C1=O	3.71% (inactive)
CCOc1ccc(-n2c(SCc3cc(C(C)=O)ccc3OC)nc3c(sc(=S)n3-c3ccccc3)c2=O)cc1	-3.25% (inactive)
COCCNc1nc(-c2c[nH]c3ccccc23)cs1	0.65% (inactive)
CCCn1nnnc1NC(=O)c1ccc(-c2cccc(Cl)c2)o1	-16.9% (inactive)
CCOC(=O)C1=C(C)NC2=C(C(=O)c3ccccc32)C1c1cccc(F)c1 (centres undefined)	-6.85% (inactive)
Fc1ccc(Nc2nc(NCC3CCCO3)c3ccccc3n2)cc1 (centres undefined)	42.1% (active)
N#CC1(NS(=O)(=O)c2cc([N+](=O)[O-])ccc2Cl)CCCCC1	-2.76% (inactive)
Cc1csc(NC(=O)CSc2nnc(-c3cccnc3)o2)n1	-34.8% (inactive)
O=C1C(Nc2ccc(O)cc2)=C(n2nnc3ccccc32)C(=O)c2ccccc21	27.1% (inactive)
Cc1ccc2nc3c(nc2c1)C(=O)c1ccccc1-3	46.8% (active)
CCN1/C(=C/c2ccc3cc(OC)ccc3[n+]2CC)Sc2c1ccc1c2CCCC1	87.9% (active)
CC(C)=CC(=O)Nc1ccc2c(c1)OCCO2	12.2% (inactive)
CCCCOc1ccc(NC(=O)C(C)Oc2ccc(OC)cc2)cc1 (centres undefined)	7.98% (inactive)
Cc1ccc2nc(-c3cc(NC(=O)c4ccccc4C)ccc3Cl)oc2c1	-11.2% (inactive)
c1cc(-c2cncc(N3CCOCC3)c2)nc(Nc2ccc3c(c2)OCO3)n1	36.5% (active)
COc1cc(C(=O)N/N=C/c2c(Cl)[nH]c(=O)n2-c2ccccc2)cc(OC)c1OC	72.6% (active)
Cc1cccc(N(CC(=O)Nc2ccc(-c3nc4ccc(C)cc4s3)cc2)S(C)(=O)=O)c1	8.01% (inactive)
Oc1ccc2ncccc2c1C(Nc1ccccn1)c1ccccc1 (centres undefined)	6.96% (inactive)
CCOC(=O)c1ccc2nc(C34CC5CC(CC(C5)C3)C4)ccc2c1	46.2% (active)
Cc1ccc2nc3c(cc(C#N)c(=O)n3-c3cccc(Cl)c3)c(=O)n2c1	-0.14% (inactive)
CCN(CC)CCNC(=O)c1ccc2c(=O)n(CCN(CC)CC)c(=S)[nH]c2c1	18.8% (inactive)
O=C(NCc1ccccc1)C1CC12CCN(Cc1ccsc1)CC2 (centres undefined)	50.1% (active)
c1cncc(CNc2nccc(Nc3ccc(N4CCOCC4)cc3)n2)c1	1.72% (inactive)

SMILES	inhibition
COc1ccccc1N1CCN(S(=O)(=O)c2cc(C)ccc2OC)CC1	-9.44% (inactive)
O=C(/C=C/c1cccs1)N1CC[C@@H]2[C@H](CCCN2C(=O)c2ccc3[nH]ccc3c2)C1	-4% (inactive)
CC(=O)N1CCc2c(sc(NC(=O)CCS(=O)(=O)c3ccccc3)c2C#N)C1	3.65% (inactive)
COc1cc(CN2CCN(c3ccccc3OC)CC2)cc(OC)c1	4.91% (inactive)
Cc1ccc(NC(=O)C2CC3CCCN3C23C(=O)Nc2ccccc23)cc1 (centres undefined)	11.1% (inactive)
CCOC(=O)/C(N=Nc1ccc2c(c1)OCCO2)=C(/O)c1ccc([N+](=O)[O-])cc1	88.1% (active)
N#Cc1ccc(C23CC4CC(CC(C4)C2)C3)nc1SCC(=O)Nc1nc2ccccc2s1	3.55% (inactive)
O=C(NN1CC(C(=O)OCc2ccc([N+](=O)[O-])cc2)CC1=O)c1ccccc1 (centres undefined)	5.91% (inactive)
O=C(Cc1cc(=O)[nH]c(=O)[nH]1)NCCCc1ccccc1	-5.86% (inactive)
Cc1nc2ccc(Cc3ccc4nc(C)oc(=O)c4c3)cc2c(=O)o1	-1.07% (inactive)
Cc1[nH]c2ccccc2c1CCNC(=O)/C(=C/c1ccccc1)NC(=O)c1cccc(Br)c1	2.37% (inactive)
CCOC(=O)c1c(NC(=O)c2ccccc2)sc(C(=O)Nc2ccccc2OC)c1C	0.4% (inactive)
Cc1nc(NC(=O)c2ccoc2C)sc1C	-21.2% (inactive)
CSCCOC(=O)c1[nH]c2c(c1C)C(=O)CC(c1cccs1)C2 (centres undefined)	45.5% (active)
COc1cccc(/C=N/NC(=O)c2cc(-c3cccs3)[nH]n2)c1O	68% (active)
CC1CCCC(NC(=O)C(C)n2c(=O)c3cccn3c3cccnc32)C1C (centres undefined)	3.19% (inactive)
COc1cc2nc(NCc3ccc4c(c3)OCO4)nc(N)c2cc1OC	8.22% (inactive)
Cn1nnnc1-c1ccc(Nc2nccc(-c3ccc(N4CCC(O)CC4)c(C#N)c3)n2)cc1	37.5% (active)
CCN(CC)CCNC(=O)c1ccc(Nc2cc(Nc3ccccc3C(=O)NC)c(C(F)(F)F)cn2)c(C)c1	84.7% (active)
CCN(CC)CCn1c(=S)sc2c(=O)n(-c3ccccc3OC)c(SCc3ccccc3Cl)nc21	-5.55% (inactive)
